Source: PubChem BioAssay

Test: JC-1 mitochondrial signal, unstimulated MM1S myeloma – cell-based, JC-1 fluorescence, 24 h, 100 nL compound, profiling panel (AID 1170); note: test concentration not given here
Settings: MM1S mitochondrial potential, higher = more signal

Q: For `O=C1c2ccccc2[C@](Cc2ccccc2I)(C(=O)NCCN2CCOCC2)[C@H](c2ccc(CO)cc2)N1Cc1ccccc1`, which z-score is on record?
A: -0.462

Q: With `CN(C)CCCCNC(=O)[C@H]1C[C@H]2C(=O)N3CCC[C@H]3C(=O)N2[C@H]1c1ccc(O)cc1` as the compound, how does the z-score read?
A: -0.927

Q: Which z-score does the source give for `C=C(CCCC)C(=O)CC[C@@H](OC(=O)c1ccccc1-c1ccccc1C(=O)O)c1cccc(OCCO)c1` here?
A: 0.0735

Q: With `C=C(C(=O)CC[C@H](OC(=O)c1cccnc1)c1ccc(CO)o1)C(C)C` as the compound, how does the z-score read?
A: -0.458

Q: With `COc1ccc(C#Cc2ccc3c(c2)[C@]2(C(=O)N3)[C@H](C(=O)N3CCc4cc(OC)c(OC)cc4C3)[C@H]3C(=O)O[C@H](c4ccccc4)[C@H](c4ccccc4)N3[C@@H]2c2ccc(O)cc2)cc1` as the compound, how does the z-score read?
A: -1.09

Q: Which z-score does the source give for `[N-]=[N+]=NCc1ccccc1C[C@@]1(C(=O)N2CCCCC2)N=C(c2ccc(OCCCO)cc2)O[C@@H]1c1ccccc1N=[N+]=[N-]` here?
A: -1.14

Q: With `C=C[C@@H](COC(C)=O)NS(=O)(=O)c1ccc(Br)cc1` as the compound, how does the z-score read?
A: -0.259

Q: With `CCOC(=O)C[C@H]1[C@H](OC(=O)c2ccc(-c3ccccc3)cc2)[C@@H](NC(=O)c2ccc3ccccc3c2)c2cc(OCCCO)ccc2N1C(=O)c1ccc2ccccc2n1` as the compound, how does the z-score read?
A: 0.164

Q: Which z-score does the source give for `CC(C)(C)OC(=O)CC[C@]1(C(=O)NCCN2CCOCC2)N=C(c2ccc(OCCCO)cc2)O[C@H]1c1ccccc1` here?
A: -0.158

Q: With `C=CCOC(=O)[C@@H]1[C@H]2C(=O)O[C@H](c3ccccc3)[C@H](c3ccccc3)N2[C@H](c2ccc(OCCOC(=O)[C@H]3C[C@H]4C(=O)N[C@@H](CC(C)C)C(=O)N4[C@H]3c3ccc(O)cc3)cc2)[C@@]12C(=O)Nc1ccc(I)cc12` as the compound, how does the z-score read?
A: -0.838

Q: With `O=C(CS)NCCCCCCNC(=O)[C@@H]1C[C@@H]2C(=O)N3CCC[C@H]3C(=O)N2[C@@H]1c1cccc(OCCO)c1` as the compound, how does the z-score read?
A: 0.111

Q: Which z-score does the source give for `COc1ccccc1CN1C(=O)c2ccccc2[C@@H](C(=O)NC(C)C)[C@@H]1c1ccc(CO)cc1` here?
A: -0.365

Q: With `C=CCOC(=O)[C@@H]1[C@H]2C(=O)O[C@H](c3ccccc3)[C@H](c3ccccc3)N2[C@H](c2ccc(OCCOC(=O)[C@H]3C[C@H]4C(=O)N[C@@H](CCCCNC(C)=O)C(=O)N4[C@H]3c3cccc(OCCO)c3)cc2)[C@@]12C(=O)Nc1ccc(I)cc12` as the compound, how does the z-score read?
A: -0.864

Q: With `O=C1OCC=C[C@H]2OC34C=CCN(Cn5nnc6ccccc65)C(=O)[C@H]3N(CCCCCCO)C(=O)[C@@H]4[C@@H]12` (stereo not given in full) as the compound, how does the z-score read?
A: -0.467

Q: With `COC(=O)Cn1c(C(=O)N2CCCC2)cc2c1C[C@H]1CN(C(=O)c3ccccc3)[C@@](Cc3ccc(F)cc3)(C(=O)OC)[C@@H]21` as the compound, how does the z-score read?
A: -1.68

Q: For `COc1cc(OC)c(C(O)C2C=CC3C(=O)N(c4ccccc4)C(=O)C3N2Nc2ccc(C#N)cc2)cc1Br` (stereo not given), which z-score is on record?
A: -0.00738

Q: For `COc1ccc([Si](C)(C)[C@@H]2[C@@H](CC(=O)N3CCC[C@H]3CO)O[C@]3(C(=O)N(Cc4ccc(N5C(=O)c6cccc7cccc5c67)cc4)c4ccccc43)[C@H]2C)cc1`, which z-score is on record?
A: -2.21

Q: Which z-score does the source give for `CC=CC(O)C1C=CC2C(=O)N(c3ccccc3)C(=O)C2N1Nc1ccccc1` (stereo not given) here?
A: -0.749

Q: With `CC(C)C(=C=CC[C@@H](O)c1ccccc1OCCO)C[C@@H](O)COCc1ccccc1` as the compound, how does the z-score read?
A: 0.339

Q: With `CC(C)(C)N1CC=CC23O[C@@H]4C=CCOC(=O)[C@@H]4[C@H]2C(=O)N(CCCO)[C@@H]3C1=O` (stereo not given in full) as the compound, how does the z-score read?
A: 0.745

Q: For `COc1c(C)cc(-c2cc3c(c(-c4ccccc4)n2)[Si](C(C)C)(C(C)C)OC3)cc1C`, which z-score is on record?
A: 0.486

Q: Which z-score does the source give for `Cc1ccc(S[C@]2(C(=O)NCC(C)C)CC(=O)N(Cc3ccccc3Cl)[C@@H]2c2ccc(CO)cc2I)cc1` here?
A: -1.75

Q: For `O=C1O[C@@H](c2ccccc2)[C@@H](c2ccccc2)N2[C@@H](c3ccccc3OCCO)[C@]3(C(=O)Nc4ccc(C#CC5=CCCCC5)cc43)[C@@H](C(=O)NC[C@H](O)c3ccccc3)[C@H]12`, which z-score is on record?
A: -2

Q: Which z-score does the source give for `O=C(O)[C@H](Cc1ccccc1)n1cc(-c2ccccn2)nn1` here?
A: -0.263

Q: Which z-score does the source give for `CC1CC/C=C\[C@H]2OC34C=CCN(CCN5CCOCC5)C(=O)[C@H]3N(CCO)C(=O)[C@@H]4C2C(=O)O1` (stereo not given in full) here?
A: 0.671

Q: Which z-score does the source give for `CCOC(=O)C[C@H]1[C@H](OC(=O)c2ccc(-c3ccccc3)cc2)[C@@H](NC(=O)C2CCCCC2)c2cc(OCCCO)ccc2N1C(=O)c1ccccc1` here?
A: -0.101

Q: For `COCCCNC(=O)[C@@]1(Sc2ccc(C)cc2)CC(=O)N(Cc2cc(C(F)(F)F)cc(C(F)(F)F)c2)[C@@H]1c1ccc(CO)cc1`, which z-score is on record?
A: -0.422

Q: With `CCCC[C@@H]1C[C@H]1[C@@H](NC(=O)c1cccnc1)c1ccc(-c2ccccc2)cc1` as the compound, how does the z-score read?
A: -1.13

Q: For `O=C1O[C@@H](c2ccccc2)[C@@H](c2ccccc2)N2[C@@H](c3ccc(O)cc3)[C@]3(C(=O)Nc4ccc(C#CCCO)cc43)[C@@H](C(=O)Nc3nc4ccccc4s3)[C@H]12`, which z-score is on record?
A: -1.03

Q: With `O=C(O)[C@]1(Cc2ccccc2)N=C(c2ccc(OCCCO)cc2)O[C@@H]1c1ccccc1` as the compound, how does the z-score read?
A: -0.38

Q: With `Cc1ccc(S[C@]2(C(=O)NCc3ccccc3)CC(=O)N(C(C)C)[C@@H]2c2ccc(CO)cc2I)cc1` as the compound, how does the z-score read?
A: -1.12

Q: For `Cc1ccc(C(C)CC(O)C2C=CC3C(=O)N(c4ccccc4)C(=O)C3N2Nc2ccc(C(C)C)cc2)o1` (stereo not given), which z-score is on record?
A: 0.772

Q: With `C=CC[C@]12N=C(c3ccc(OCCCO)cc3)O[C@H]1c1ccccc1N(C)C2=O` as the compound, how does the z-score read?
A: 0.203

Q: Which z-score does the source give for `C=C(COC)/C(=C/C[C@@H](OC(=O)c1ccncc1)c1ccc(CO)o1)c1cnc2ccccc2c1` here?
A: -0.151

Q: Which z-score does the source give for `O=C1NC(=O)C2C1C=CC(C(O)c1cc(C(F)(F)F)cc(C(F)(F)F)c1)N2Nc1ccc(Cl)cc1Cl` (stereo not given) here?
A: 0.4
